# The sample as a whole holds a higher share of the strongest signals than the screen did.
# Key:
# Test in all cases: glycan array binding signal (z-score within array); higher = stronger binding
# Settings in all cases: glycan notation: IUPAC condensed, linker removed
# [1] = molecular target: Gal(b1-4)GlcNAc(b1-3)[Fuc(a1-3)GlcNAc(b1-6)]Gal(b1-4)Glc
# Summary of the method: (§1)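 Glycan array data were curated from 3228 arrays in the Consortium for Functional Glycomics database and kept only where the protein sequence was available. Glycan names were converted to IUPAC-condensed notation, and columns mapping to the same glycan were averaged. The binding signal is a within-array Z-score, averaged across arrays of the same protein sequence at different concentrations or buffers and across linkers. Negative Z-scores can be read as non-binding.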
# Gal3S(b1-4)Glc6S = molecular target: Gal3S(b1-4)Glc6S
# Summary of the method: as §1
# Gal3S6S(b1-4)GlcNAc6S = molecular target: Gal3S6S(b1-4)GlcNAc6S
# Summary of the method: as §1
# Gal6S(b1-4)Glc6S = molecular target: Gal6S(b1-4)Glc6S
# Summary of the method: as §1
# GalNAc3S(b1-4)GlcNAc3S = molecular target: GalNAc3S(b1-4)GlcNAc3S
# Summary of the method: as §1
# [2] = molecular target: GlcA3S(b1-3)Gal(b1-4)GlcNAc(b1-2)Man
# Summary of the method: as §1
# [3] = molecular target: GlcNAc(b1-2)[GlcNAc(b1-6)]Man(a1-6)[GlcNAc(b1-2)Man(a1-3)]Man(b1-4)GlcNAc(b1-4)[Fuc(a1-6)]GlcNAc
# Summary of the method: as §1
# GlcNAc(b1-3)Gal = molecular target: GlcNAc(b1-3)Gal
# Summary of the method: as §1
# GlcNAc(b1-6)GalNAc = molecular target: GlcNAc(b1-6)GalNAc
# Summary of the method: as §1
# [4] = molecular target: Kdn(a2-3)Gal(b1-4)[Fuc(a1-3)]GlcNAc
# Summary of the method: as §1
# Kdn(a2-6)Gal(b1-4)GlcNAc = molecular target: Kdn(a2-6)Gal(b1-4)GlcNAc
# Summary of the method: as §1
# [5] = molecular target: Man(a1-2)Man(a1-3)[Man(a1-6)]Man(a1-6)[Man(a1-2)Man(a1-3)]Man(b1-4)GlcNAc(b1-4)GlcNAc
# Summary of the method: as §1
# [6] = molecular target: Neu5Ac(a2-3)Gal(b1-3)GlcNAc(b1-2)Man
# Summary of the method: as §1
# [7] = molecular target: Neu5Ac(a2-3)Gal(b1-3)GlcNAc(b1-3)GalNAc
# Summary of the method: as §1
# [8] = molecular target: Neu5Ac(a2-3)Gal(b1-3)GlcNAc6S
# Summary of the method: as §1
# [9] = molecular target: Neu5Ac(a2-3)Gal(b1-3)[Fuc(a1-4)]GlcNAc
# Summary of the method: as §1
# [10] = molecular target: Neu5Ac(a2-3)Gal(b1-3)[Neu5Ac(a2-6)]GlcNAc(b1-3)[Fuc(a1-3)[Gal(b1-4)]GlcNAc(b1-6)]Gal(b1-4)Glc
# Summary of the method: as §1
# [11] = molecular target: Neu5Ac(a2-3)Gal(b1-4)GlcNAc(b1-2)[Neu5Ac(a2-3)Gal(b1-4)GlcNAc(b1-4)]Man(a1-3)[GlcNAc(b1-4)][Neu5Ac(a2-3)Gal(b1-4)GlcNAc(b1-2)[Neu5Ac(a2-3)Gal(b1-4)GlcNAc(b1-6)]Man(a1-6)]Man(b1-4)GlcNAc(b1-4)GlcNAc
# Summary of the method: as §1
# [12] = molecular target: Neu5Ac(a2-3)Gal(b1-4)GlcNAc(b1-3)Gal(b1-4)GlcNAc(b1-3)[Neu5Ac(a2-3)Gal(b1-4)GlcNAc(b1-3)Gal(b1-4)GlcNAc(b1-6)]GalNAc
# Summary of the method: as §1
# [13] = molecular target: Neu5Ac(a2-3)Gal(b1-4)[Fuc(a1-3)]GlcNAc(b1-6)[Gal(b1-3)]GalNAc
# Summary of the method: as §1
# [14] = molecular target: Neu5Ac(a2-3)Gal6S(b1-4)[Fuc(a1-3)]GlcNAc
# Summary of the method: as §1
# [15] = molecular target: Neu5Ac(a2-6)Gal(b1-4)GlcNAc(b1-2)Man(a1-3)[Neu5Ac(a2-6)Gal(b1-4)GlcNAc(b1-2)Man(a1-6)]Man(b1-4)GlcNAc(b1-4)GlcNAc
# Summary of the method: as §1
# [16] = molecular target: Neu5Ac(a2-6)Gal(b1-4)GlcNAc(b1-2)Man(a1-6)Man(b1-4)GlcNAc(b1-4)GlcNAc
# Summary of the method: as §1
# [17] = molecular target: Neu5Ac(a2-6)Gal(b1-4)GlcNAc(b1-2)Man(a1-6)[Man(a1-3)]Man(b1-4)GlcNAc(b1-4)GlcNAc
# Summary of the method: as §1
# [18] = molecular target: Neu5Ac(a2-6)Gal(b1-4)GlcNAc(b1-3)Gal(b1-4)GlcNAc(b1-3)Gal(b1-4)GlcNAc(b1-2)Man(a1-3)[Neu5Ac(a2-6)Gal(b1-4)GlcNAc(b1-3)Gal(b1-4)GlcNAc(b1-3)Gal(b1-4)GlcNAc(b1-2)Man(a1-6)]GalNAc
# Summary of the method: as §1
# [19] = molecular target: Neu5Ac(a2-6)Gal(b1-4)GlcNAc(b1-6)GalNAc
# Summary of the method: as §1
# [20] = molecular target: Neu5Ac(a2-6)GlcNAc(b1-4)GlcNAc(b1-4)GlcNAc
# Summary of the method: as §1
# Neu5Ac(a2-8)Neu5Ac = molecular target: Neu5Ac(a2-8)Neu5Ac
# Summary of the method: as §1
# [21] = molecular target: Neu5Ac(a2-8)Neu5Ac(a2-8)Neu5Ac(a2-3)[GalNAc(b1-4)]Gal(b1-4)Glc
# Summary of the method: as §1
binder,measurement,setting,value
Pbx2CASH domain (Cryptococcus neoformans) (protein) GIPGPNRLYRLSGPIIFTAADQEIATYGYPTGSERAVLRVEGRNTATAIQGDCRRCARVSVKNLVVDGNRKKLGRMRDFQLATGLVVLGGNEGQSIQNSWIKNPRGFTAIHIREGDKLQCSGARVEKNEIGPVGEEYDPEKDGDDPEMSPLGRPLADGVSIACRDSFIRDNTFRDNTDAAIVVYCSPGTLIHA,glycan array binding signal (z-score),[1],-0.704
same,glycan array binding signal (z-score),Gal3S(b1-4)Glc6S,0.057
same,glycan array binding signal (z-score),Gal3S6S(b1-4)GlcNAc6S,1.44
same,glycan array binding signal (z-score),Gal6S(b1-4)Glc6S,3.18
same,glycan array binding signal (z-score),GalNAc3S(b1-4)GlcNAc3S,-0.15
same,glycan array binding signal (z-score),[2],2.57
same,glycan array binding signal (z-score),[3],-0.071
same,glycan array binding signal (z-score),GlcNAc(b1-3)Gal,-0.697
same,glycan array binding signal (z-score),GlcNAc(b1-6)GalNAc,-0.438
same,glycan array binding signal (z-score),[4],0.079
same,glycan array binding signal (z-score),Kdn(a2-6)Gal(b1-4)GlcNAc,-0.478
same,glycan array binding signal (z-score),[5],-0.457
same,glycan array binding signal (z-score),[6],3.35
same,glycan array binding signal (z-score),[7],0.011
same,glycan array binding signal (z-score),[8],-0.247
same,glycan array binding signal (z-score),[9],-0.813
same,glycan array binding signal (z-score),[10],-0.803
same,glycan array binding signal (z-score),[11],0.012
same,glycan array binding signal (z-score),[12],0.079
same,glycan array binding signal (z-score),[13],0.909
same,glycan array binding signal (z-score),[14],-0.748
same,glycan array binding signal (z-score),[15],-0.301
same,glycan array binding signal (z-score),[16],1.6
same,glycan array binding signal (z-score),[17],2.48
same,glycan array binding signal (z-score),[18],4.62
same,glycan array binding signal (z-score),[19],1.05
same,glycan array binding signal (z-score),[20],-0.208
same,glycan array binding signal (z-score),Neu5Ac(a2-8)Neu5Ac,-0.046
same,glycan array binding signal (z-score),[21],3.58
